Assay outcomes from PubChem.
mHTT-CaM PPI inh – mutant huntingtin-calmodulin interaction inhibitors – biochemical, AlphaScreen, primary screen. AID 1671202, 2021. inhibition, % at 15 µM. 3.6% of 190,000 active. AlphaScreen His-mHTT/GST-CaM binding, luminescence. P42858;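 also: 0% = both proteins with DMSO and 100% = one protein alone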
Pf apPOL inh – Pf-apPOL inhibitors, biochemical, fluorescence; Recombinant Pf-apPOL, molecular beacon fluorescence, 1.5 h; inhibition, % at 10 µM; 0.25% of 210,000 active; AID 1794808, 2022; Plasmodium falciparum apicoplast DNA polymerase (apPOL)
Numbers without * were called inactive; x = no result shown; + = active, no number; ! = repeats disagree. This is a sample that favours compounds with a hit; in the whole collection about 3.5% have one here. Rule as the data show it: active = inhibition above about 50%; inactive = the rest.

SMILES	mHTT-CaM PPI inh	Pf apPOL inh
Cn1ncc(I)c1C(=O)Nc1ccc(C2CCCCC2)cc1	3	3
CC(C)(C)C1=CC(=O)c2c(ccc(C(C)(C)C)c2O)C1=O	58*	3
COc1ccc([C@H]2[C@@H]3C=CCC[C@@]3(C)C(=O)N2Cc2ccccc2)cc1Cl	52*	-3
c1ccc(-c2nnc(-c3ccco3)c(-c3ccco3)n2)nc1	100*	x
COc1ccccc1C(=O)N1CCC(O)(c2ccccc2)C(N(C)C)C1 (stereo unspecified)	-2	-11
Cc1nn(Cc2ccc(Cl)cc2)c(C)c1NC(=O)c1noc2c1CCCCC2	67*	2
COc1ccc(Cn2ccnc2SCC(=O)Nc2ccc(Br)cc2)cc1	32	-8
COc1ccc(Cl)cc1NC(=O)N1CCC2(CC1)Nc1cc(F)ccc1-n1cccc12	55*	-2
O=C1Nc2ccc(Cl)cc2/C1=C/c1ccccc1	65*	0
CCC(NS(=O)(=O)c1ccc(OC)cc1)C(=O)NC1CCCC(C)C1C (stereo unspecified)	-6	-1
COc1cc(OC)cc(C(=O)N2CCC(c3noc(-c4ccccc4OC)n3)CC2)c1	8	-2
COc1ccc(C2CC(O)(c3ccccc3)Oc3c(C)ccc(C)c32)cc1 (stereo unspecified)	46	-6
O=[N+]([O-])c1cc(C(F)(F)F)cc([N+](=O)[O-])c1Sc1nc2ccccc2[nH]1	99*	3
CCOC(=O)c1cnc2nc(C)ccc2c1Nc1cccc(Cl)c1	63*	-13
CN1CCN(Nc2ncc([N+](=O)[O-])c(N)n2)CC1	-10	-2
COc1cccc(N2C(=O)NC(=O)/C(=C\c3ccc(Br)s3)C2=O)c1	28	-4
Cc1noc(COC2CCN(C(=O)c3n[nH]c4ccccc34)CC2)n1	4	-2
Cc1ccc2c(C(=O)NCc3ccccc3C)cc(NC(=O)C(C)C)cc2n1	54*	3
CCOc1ccc(NC(=O)c2c(NC(=O)CNCC3CCCO3)sc3c2CCC3)cc1 (stereo unspecified)	35	-4
CCN1CCC2(CC1)N=C(c1ccc(C)cc1)CC(c1cc(Br)ccc1O)N2 (stereo unspecified)	65*	-2
O=[N+]([O-])c1c(Cl)cc(O)c2c1C1C=CCC1C(c1ccc(Br)cc1)N2 (stereo unspecified)	98*	-4
COc1cc(/C=C2/SC(c3ccc(C)cc3)=NC2=O)ccc1O	53*	1
Cc1ccc(NC(=O)N2CCN(c3ccccc3C)C(=O)C2C)cc1 (stereo unspecified)	0	-2
Cc1cc(C)c(C(=O)NCCN2CCOC(c3ccccc3)C2)c(C)c1 (stereo unspecified)	0	-4
COc1ccc(CCN2CC(C(=O)N3CCC(C)CC3)CC2=O)cc1OC (stereo unspecified)	0	0
SMILES	mHTT-CaM PPI inh	Pf apPOL inh
COc1ccc(C=Nc2ccc3ncccc3c2)cc1	31	-2
O=C(Nc1cccc(Cl)c1)c1ccc([N+](=O)[O-])cc1Cl	16	4
COc1ccc(-c2c(C)c3cc(OC(=O)c4c(OC)cccc4OC)ccc3oc2=O)cc1	-1	-5
Cc1ccc(C(=O)N/C(=C/c2ccc3c(c2)OCO3)C(=O)Nc2ccc(F)cc2)cc1C	-2	-8
COc1cccc(CCC(=O)NCC23CCCC2N(C)C(=O)CC3)c1 (stereo unspecified)	-6	-4
COc1ccc(C2=NC3(CCCCCC3)N(CC(=O)Nc3ccc(Cl)cc3)C2=O)cc1	90*	-3
COc1ccccc1-c1coc2cc(OC(=O)c3c(C)oc4ccc(OC(C)=O)cc34)ccc2c1=O	8	-5
CC1C(=O)N(Cc2cn(Cc3ccco3)nn2)CCS(=O)(=O)N1Cc1ccc(-c2cccc(N(C)C)c2)cc1 (stereo unspecified)	64*	-2
Cc1ccccc1NC(=O)c1ccc(-c2cccc(F)c2)nc1	-1	8
CC1CCC(C(=O)NC2CCc3[nH]c4ccc(Br)cc4c3C2)CC1 (stereo unspecified)	97*	-6
Cc1ccccc1C(=O)N1CCC2(CC1)NC(=O)c1ccc(Cl)cc1N2	17	-2
CCOc1ccc(/C=C2\C(=O)Nc3ccc(Cl)cc32)cc1	25	-4
O=C(Cc1c[nH]c2ccccc12)N(CC1CCCO1)C1(C(=O)NC2CCCC2)CCCCC1 (stereo unspecified)	67*	-7
OCCN=C1CCc2c1[nH]c1ccc(C3CCCCC3)cc21	58*	-5
O=C(c1ccc2c(c1)C1C=CCC1C(c1ccc([N+](=O)[O-])cc1)N2)N1CCCCCC1 (stereo unspecified)	96*	-2
NC(=S)N/N=C/c1cc(Cl)cc(Cl)c1O	+	x
O=C(C1CCN(c2ccncc2)CC1)N1CCN(c2cccc(C(F)(F)F)c2)CC1	7	1
Cc1nn(-c2cccc(Cl)c2)c2c1C(c1ccncc1)C(C#N)=C(N)O2 (stereo unspecified)	17	-6
O=C(Nc1ncccn1)c1c(O)c2cccc3c2n(c1=O)CCC3	56*	-6
Cc1cccc(CNC(=O)c2c(C)sc3ncnc(N4CCCCC4)c23)c1	-9	-4
CN(C(=O)Cc1c[nH]c2ccccc12)C(C(=O)Nc1ccc2c(c1)OCCO2)c1ccccc1 (stereo unspecified)	42	-3
Cc1cc(OCC(=O)Nc2ccccc2C)nc(N2CCCCC2)n1	-7	1
O=C1C(=Cc2ccccc2O)Oc2ccc(O)cc21	15	4
Cc1nc(N2CCOCC2)c2c(C)c(C(=O)Nc3ccc(C)c(Cl)c3)sc2n1	-2	-15
Cc1cc(F)ccc1NC(=O)C1(C)Oc2cccnc2NC1=O (stereo unspecified)	-7	0
Cc1nc(-c2cccc(NC(=O)c3csc(Nc4cccnc4)n3)c2)cs1	13	-2
COCCCn1c(=N)c(C(=O)NCCc2ccccc2)cc2c(=O)n3ccccc3nc21	4	0
CC(C)c1nc2c(c(=O)n1CC(=O)Nc1ccccc1)CCN(Cc1ccccc1)C2	7	-1
CC(Oc1ccccc1F)C(=O)Nc1cccc([N+](=O)[O-])c1 (stereo unspecified)	-2	-4
